Data: PubChem BioAssay (NCI)
Compounds without any hit were thinned out: in the full panel of roughly 83,000, 20% have a hit.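 Assay: single dose, 48 h. Readout: percent growth (0 = no net growth; negative = cell death). Active: <10.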 Calls of active or inactive are those of the source.

System: HL-60(TB) leukemia
Assay: NCI-60 one-dose screen, 48 h (100 = growth as untreated, 0 = no growth, -100 = all killed)
Settings: 10 µM unless noted

| SMILES | growth |
| --- | --- |
| CCC(=O)Nc1ccc(-c2nc(-c3cccc(OC)c3)c(-c3ccnc(Br)c3)[nH]2)cc1 | 49.5% (inactive) |
| CC(=O)OC[C@H]1O[C@@H](n2c(=O)cc(N)[nH]c2=O)C(OC(C)=O)[C@@H]1OC(C)=O (some centres undefined) | 107% (inactive) |
| NC(=O)Nc1ccc2ncnc(Nc3ccc(Cl)cc3)c2c1 | 99.9% (inactive) |
| FC(F)(F)c1ccc2nc(-c3nc(-c4ccccc4)n4ccccc34)[nH]c2c1 | 108% (inactive) |
| c1cc[n+](Cc2c3ccccc3cc3c2ccc2ccccc23)cc1 | 36% (inactive) |
| Cc1ccc(NC(=O)N[C@@H](Cc2cc(F)cc(F)c2)C(=O)N[C@@H]2C(=O)N3CCC[C@H]3C(=O)N3CCCC[C@H]3C(=O)N[C@@H](C)C(=O)N3C[C@H](C)C[C@H]3C(=O)O[C@H]2C)cc1 | 11.6% (inactive) |
| CN1CCN(CCCOc2ccc3ncnc(Nc4ccc(Oc5cccc(F)c5)c(Cl)c4)c3c2)CC1 | -47.3% (active) |
| CC(=O)NC(CCc1ccc(Cl)c(Cl)c1)c1cccc(O)c(=O)c1 (centres undefined) | -16.5% (active) |
| C=C1C(=O)O[C@H]2[C@H]1CC/C(COC(=O)NCc1cc(OC)c(OC)c(OC)c1)=C\CC[C@@]1(C)O[C@@H]21 | 11.5% (inactive) |
| O=c1c2cnn(-c3ccccc3)c2n2c(CN3CCOCC3)nnc2n1-c1ccccc1 | 102% (inactive) |
| CCOC(=O)C1=C(C)N=c2s/c(=C\c3ccccc3O)c(=O)n2C1c1ccc(OC)c2ccccc12 (centres undefined) | -48.6% (active) |
| Cc1ccc(C2CC(c3ccc(Nc4ccnc5cc(Cl)ccc45)cc3)=NN2C=O)cc1 (centres undefined) | 9.36% (active) |
| CSc1nn(-c2ccccc2)c2ncnc(Oc3ccc(C)cc3)c12 | 98.3% (inactive) |
| CCOC(=O)CCCCCCCCC(=O)OCC | 97.4% (inactive) |
| CCCCCCCCn1cc(C2=C(c3coc4ccc(OC)cc34)C(=O)NC2=O)c2ccccc21 | 133% (inactive) |
| Clc1ccc2c(NCCNc3nc(Cl)nc4ccccc34)ccnc2c1 | -67% (active) |
| COc1cc(/C=C/C(=O)c2ccc(NC(=O)CSc3nnc(-c4cc(OC)c(OC)c(OC)c4)n3-c3ccccc3)cc2)cc(OC)c1OC | 6.87% (active) |
| Nc1nc2c(c3ncccc13)C(c1cccc(Cl)c1)Cc1ncccc1-2 (centres undefined) | -6.22% (active) |
| N#C/C(=C\c1ccccn1)c1nc2cc(Cl)ccc2s1 | 52% (inactive) |
| O=C(NNC(=S)Nc1ccccc1)c1ccccn1 | -6.25% (active) |

| SMILES | growth |
| --- | --- |
| O=C(CSc1nnc(-c2ccc(Cl)c(Cl)c2)n1-c1ccccc1)Nc1ccc(C(=O)/C=C/c2ccc(Cl)cc2)cc1 | 81.8% (inactive) |
| C=C1C(=O)O[C@H]2[C@H]1CC/C(C=Nc1c(N)cc(C(F)(F)F)cc1Br)=C\CC[C@@]1(C)O[C@@H]21 | -13.1% (active) |
| CC(=O)OC[C@]12CC[C@H]3[C@@H](C[C@H]4O[C@]45CC=CC(=O)[C@]35C)[C@]1(O)CC[C@@]2(O)[C@@](C)(O)C1CC(C)=C(C)C(=O)O1 (some centres undefined) | -11.8% (active) |
| COc1nc(=O)n(C2C=CC(=O)O2)cc1F (centres undefined) | 1.27% (active) |
| COc1ccc2c(c1)c(C(=O)c1nc(-c3cn(C)c4ccccc34)no1)cn2C | 92% (inactive) |
| Cc1ccc(Sc2sc(-c3ccccc3)nc2[P+](c2ccccc2)(c2ccccc2)c2ccccc2)cc1 | -40.5% (active) |
| COc1ccc(/C=C/c2nc(Nc3cccc(NC(C)=O)c3)c3ccccc3n2)cc1 | 78.5% (inactive) |
| Cc1ccc(-c2nc([P+](c3ccccc3)(c3ccccc3)c3ccccc3)c(N3C[C@H]4C[C@H](C3)c3cccc(=O)n3C4)o2)cc1 | 36.7% (inactive) |
| O=C(Nc1ccc([N+](=O)[O-])cc1)c1cc2ccccc2cc1O | -16.7% (active) |
| O=c1c2ccccc2[nH]n1Cc1ccc2c(c1)OCO2 | 98.4% (inactive) |
| O=C(Cc1ccc(/C=C/C(=O)c2ncc[nH]2)cc1)Nc1cc(F)c(F)c(F)c1 | 7.25% (active) |
| O=[N+]([O-])CC(c1ccccc1F)c1c[nH]c2ccccc12 (centres undefined) | 51.1% (inactive) |
| COC(=O)[C@H](Cc1cn(C)cn1)NC(=O)[C@@H](NC(=O)Nc1cc(C(F)(F)F)cc(C(F)(F)F)c1)C(C)C | -73.5% [100 µM] (active) |
| CCSc1nc2scc(C)c2c(=O)[nH]1 | 99.8% (inactive) |
| C[C@]12CC[C@@H]3c4cc(OC(F)F)c(O)cc4CC[C@H]3[C@@H]1CC[C@@H]2OS(N)(=O)=O | 7.66% (active) |
| CN1CC(c2ccccc2)C(C(=O)c2ccc(Br)cc2)C12C(=O)Nc1ccccc12 (centres undefined) | 99.8% (inactive) |
| CCN(CC)CCN1C(=O)c2c(c(C)c3c(oc4ccc(O)cc43)c2C)C1=O | -6.29% (active) |
| Nc1ccccc1NC(=O)c1ccc(CN2CCC/C(=C\c3cccc(Cl)c3)C2=O)cc1 | -24.5% (active) |
| CC/C(=N\Nc1nc2ccccc2n1C)c1ccccn1 | -29.4% (active) |
